Among all 330,000 compounds or so, about 1,900 (0.58%) were called active. Another 4% or so got no clear call; they are omitted. No stated cut-off is given here; in the data, inconclusive means inhibition above about 70% without an active follow-up result; inactive means below that. These entries were drawn from the full list. Measured potencies and affinities stand elsewhere.

This assay is described as follows: M. tuberculosis growth inhibition, HTS (AID 449762).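 Further: bacterial growth assessed after seven days of incubation.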 The following applies: M. tuberculosis H37Rv growth inhibition, 7H9 media; at 25 µM; active compounds read high.
In the case of `CSc1ccccc1OCc1cc(C(=O)N2CCSCC2)no1`, the inhibition is 4.18% (inactive).

For `COCC1CCN(C(=O)c2cc(COc3ccccc3SC)on2)C1` (stereo not drawn), the inhibition was -1.2% (inactive). As to `CCOC(=O)[C@@]12C(=O)C(=O)N[C@]1(c1ccccc1)C1OCCCC12` (stereo partly drawn), the inhibition was 1.95% (inactive).

Consider `COc1ccc(Cn2c(-c3ccc(C)cc3)nc3c(c(=O)c4ccccc4n3C)c2=O)cc1`, for which the inhibition is -5.96% (inactive). On to `Cn1c2ccccc2c(=O)c2c(=O)n(Cc3ccco3)c(-c3ccc(F)cc3)nc21`, for which the inhibition is 0.8% (inactive). For `Cc1noc(C)c1CSCC(=O)Nc1cccc(C(F)(F)F)c1`, the inhibition is -7.37% (inactive). In the case of `CCCCCCc1cc2cc(C(=O)NC)c(=N)oc2cc1O`, the inhibition was 2.6% (inactive).

Take `CCCCCCc1cc2cc(C(=O)Nc3ccccc3)c(=O)oc2cc1O`: the inhibition is -5.44% (inactive). Consider `CCc1ccc(CNn2cnnc2SCC(=O)NC(C)(C)C)cc1`, for which the inhibition is -7.47% (inactive). With `CC1CN(CC(=O)Nc2ccc([N+](=O)[O-])cc2Br)CC(C)O1` (stereo not drawn), the inhibition is 0.73% (inactive).

`CCC/C(=N/NC(=O)c1ccccc1Cl)c1ccccc1`: the inhibition was 8.2% (inactive). For the molecule `NC(N)=NNC(=O)c1ccccc1Cl`, the inhibition is -5.25% (inactive).

In the case of `CN(Cc1ccccc1)CC(O)COc1ccc(CNCc2nccn2C)cc1` (stereo not drawn), the inhibition was -8.78% (inactive). As for `NC(=O)CC(NC(=O)c1ccccc1)c1ccc(N2CCC(Cc3ccccc3)CC2)c([N+](=O)[O-])c1` (stereo not drawn), the figure is 5.54% (inactive); as for `CC(C)OCCCn1c(-c2ccco2)nc2nc3ccccc3nc21`, 0.09% (inactive); as for `CCCCCn1c(-c2ccco2)nc2nc3ccccc3nc21`, 16.5% (inactive). The figure for `C/C(=N\OCC(=O)Nc1ccccc1C(C)(C)C)c1ccc2c(c1)OCCO2` is 9.78% (inactive); for `O=C(Cn1cnc2scc(-c3ccc(Br)cc3)c2c1=O)N1CCOCC1` it is 2.04% (inactive).

Turning to `Clc1ccc(CNC23CN4CN(CN(C4)C2)C3)c(Cl)c1`, the inhibition is -14.8% (inactive). As for `O=C(Nc1ccncc1)c1cc(S(=O)(=O)N2CCCC2)ccc1Cl`, the figure is 5.2% (inactive); as for `N#Cc1nc(-c2ccc(OCc3ccc(Cl)cc3)cc2)oc1NCCCn1ccnc1`, 0.8% (inactive). On to `N#Cc1nc(-c2ccc(OCc3ccccc3Cl)cc2)oc1NCCCn1ccnc1`, for which the inhibition is 0.78% (inactive). On to `COc1ccc(C2C(C(C)=O)=C(O)C(=O)N2c2cccnc2)c(OC)c1` (stereo not drawn), for which the inhibition is -10.5% (inactive). On to `O=C1C(Cl)=C(N2CCOCC2)C(=O)N1c1cccc(C(F)(F)F)c1`, for which the inhibition is 8.59% (inactive).

Regarding `Cc1cccc(N2C(=O)C(Cl)=C(N3CCOCC3)C2=O)c1`, the inhibition was -0.44% (inactive). As for `CCOCC(=O)N1CCC(Cc2ccccc2)CC1`, the figure is 12.3% (inactive); as for `CCOC(=O)C(=O)N1CCC(Cc2ccccc2)CC1`, 1.59% (inactive).

In the case of `Cc1oc(-c2ccccc2F)nc1CSCC(=O)NC1CCCC1`, the inhibition is -11.2% (inactive). In the case of `CC(C)(Oc1ccc(F)cc1)C(=O)OCC(=O)c1ccc(S(C)(=O)=O)cc1`, the inhibition is 3.45% (inactive). As to `CCOC(=O)c1nn(-c2cccc(Cl)c2)c2nc(Nc3ccccc3)cc(=O)n12`, the inhibition was -3.5% (inactive).

`CCOC(=O)c1nn(-c2ccc(F)cc2)c2nc(Nc3ccccc3)cc(=O)n12`: the inhibition is 38.7% (inactive). Consider `O=C(Nc1ccccc1)C1CC(=O)n2ncnc2N1` (stereo not drawn), for which the inhibition was -4.59% (inactive). With `Cc1ccc(S(=O)(=O)N2[C@@H](c3ccc(Br)cc3)C(C(=O)O)=CC[C@H]2c2ccc(Cl)cc2)cc1`, the inhibition was 9.55% (inactive). Consider `CCN(CC)C(=O)c1ccc(C(=O)c2c(C)cc(C)cc2C)cc1`, for which the inhibition is -0.54% (inactive). In the case of `COc1ccc2c(Cl)c(-c3nnc(SCC(N)=O)n3C)sc2c1`, the inhibition is -4.23% (inactive).

As to `COc1ccc2c(Cl)c(-c3nnc(SCC(=O)c4ccccc4)n3C)sc2c1`, the inhibition is 5.59% (inactive).

With `COc1ccc(NC(=O)c2ccc3c(=O)n(-c4ccc(OC)cc4OC)c(=S)[nH]c3c2)c(OC)c1`, the inhibition is 40% (inactive). As for `CC(=O)c1cccc(CN2CCC(CO)(CCCc3ccccc3)CC2)c1`, the inhibition was -3.4% (inactive). In the case of `Cc1ccccc1-c1ncc(CN2CCC(CO)(CCCc3ccccc3)CC2)cn1`, the inhibition was 22.1% (inactive). Turning to `Cc1cc(C)c(NC(=O)c2cn3c4c(c(N5CCN(C)CC5)c(F)cc4c2=O)OCC3C)c(C)c1` (stereo not drawn), the inhibition was 9.2% (inactive). Consider `Cc1c(-n2cc(C(=O)O)c(=O)c3cc(F)c(N4CCCC4)c(F)c32)c(=O)n(-c2ccccc2)n1C`, for which the inhibition is 5.31% (inactive). Take `CCOc1cc(S(=O)(=O)N2CCN(S(=O)(=O)CC)CC2)c(OCC)cc1-n1cnnn1`: the inhibition was 0.44% (inactive). For `O=C(O)/C=C/C(=O)Nc1nccs1`, the inhibition is -2.62% (inactive).

For `O=C1C(C=NCCCN2CCCC2=O)=C(O)c2ccccc21`, the inhibition was -5.89% (inactive). Regarding `COc1ccc(Cl)cc1NS(=O)(=O)c1cccc(C(=O)NC2CC2)c1`, the inhibition is 1.57% (inactive).

`COc1ccc(-c2oc(NC(=O)c3ccc(C)cc3)c(C#N)c2-c2ccc(OC)cc2)cc1`: the inhibition is 5.32% (inactive).

As for `COc1ccc(-c2oc(NC(C)=O)c(C#N)c2-c2ccc(OC)cc2)cc1`, the inhibition was 3.57% (inactive). For `Cc1cc(C(=O)O)cc(S(=O)(=O)Nc2c(C)nn(C)c2C)c1C`, the inhibition was -1.21% (inactive).

As for `COc1cccc2cc(C(=O)OCc3ccccc3)c(=O)oc12`, the inhibition was 10.5% (inactive).

Turning to `CN1OC(COC(=O)c2ccccc2)CC1c1ccccc1` (stereo not drawn), the inhibition was 66.5% (inactive).

On to `CN1OC(COC(=O)c2ccc(Cl)cc2)CC1c1ccccc1` (stereo not drawn), for which the inhibition was 19.7% (inactive). The figure for `CCCn1cc(S(=O)(=O)c2ccc(F)cc2)c(=O)c2cc(OCC)ccc21` is 4.19% (inactive); for `CC(=O)Nc1ccc(S(=O)(=O)Oc2cccc(/C=N/N=C3/NC(=O)C(CC(=O)O)S3)c2)cc1` (stereo not drawn) it is -3.02% (inactive); for `O=C(Nc1ccc(Cl)cc1C(F)(F)F)C(Sc1cccc[n+]1[O-])c1ccccc1` (stereo not drawn) it is 16.4% (inactive). For `O=C(Nc1cccc(C(F)(F)F)c1)C(Sc1cccc[n+]1[O-])c1ccccc1` (stereo not drawn), the inhibition is 0.11% (inactive). The figure for `CS(=O)(=O)N(CC(=O)Nc1ccc(Br)cc1F)C1CCCCC1` is -1.79% (inactive); for `CC(=O)NCCC(=O)Nc1ccc(C(N)=O)cc1` it is 3.35% (inactive); for `O=C(/C=C/c1ccc([N+](=O)[O-])cc1)OCC(=O)N1c2ccccc2Sc2ccccc21` it is 3.32% (inactive). As for `CC(C)(C)c1ccc(C(=O)C=[N+]=[N-])cc1`, the figure is -1.15% (inactive). With `CCOc1ccc(C(=O)/C=C/c2ccccc2C(F)(F)F)cc1`, the inhibition was 9.8% (inactive). As for `COc1ccc(CC(=O)NNC(=O)CCc2ccccc2)cc1OC`, the inhibition was 0.55% (inactive). Consider `O=C(NCC(O)c1ccccc1)c1ccccc1` (stereo not drawn), for which the inhibition is -1.58% (inactive).

In the case of `Cc1ccc(C)c(Cc2c(C)nc3c(C(=O)NCc4ccc5c(c4)OCO5)cnn3c2C)c1`, the inhibition was 65.9% (inactive). As for `CN1C(=O)/C(=C/c2ccc(OCc3cccc(F)c3)cc2)NC1=S`, the figure is 14.5% (inactive). Take `CCCNC(=S)Nc1ccc(Oc2ccccc2)cc1`: the inhibition was -11% (inactive).

With `Cc1cccc(NC(=S)Nc2ccccn2)c1`, the inhibition is -7.66% (inactive). As for `CCCNC(=S)Nc1ccccc1`, the inhibition is 0.1% (inactive).

Take `COc1ccc(NC(=S)Nc2ccccn2)cc1`: the inhibition is -2.6% (inactive). For the molecule `N#Cc1cc2c(nc1SCc1cccnc1)CCCCC2`, the inhibition is 7.53% (inactive). For `CC1CCN(S(=O)(=O)c2ccc(S(=O)(=O)N3CCC4(CC3)OCCO4)cc2)CC1`, the inhibition is 0.35% (inactive). Turning to `Cc1cc(NC(=O)/C=C/C(=O)N(CC(=O)NC2CCCC2)c2cccc3ccccc23)no1`, the inhibition is -2.08% (inactive). Regarding `COc1ccc(CCNCC2C(Oc3ccc(Cl)cc3)C(=O)N2c2ccccc2C)cc1OC` (stereo not drawn), the inhibition is 11.7% (inactive).

Turning to `COC(=O)c1ccc2c(=O)[nH]c(COC(=O)CCC(=O)c3ccc(Cl)cc3)nc2c1`, the inhibition was 0.04% (inactive).

As to `Cc1cc(=O)c2ccc3ccccc3c2[nH]1`, the inhibition is 10.2% (inactive). Turning to `CCCc1c(C)nc2ccc(OC)cc2c1SCCC(=O)O`, the inhibition is -2.63% (inactive). In the case of `COc1ccc(C(=O)Nc2cc3c(cc2Cl)OCCCO3)cc1`, the inhibition was 5.96% (inactive). As for `COc1cccc(NC(=O)CSc2nc3n[nH]c(C)c3c(=N)n2-c2cccc(OC)c2)c1`, the figure is -0.47% (inactive); as for `CCc1ccccc1NC(=O)CSc1nc2n[nH]c(C)c2c(=N)n1-c1cccc(OC)c1`, 7.97% (inactive). Take `O=C(CSc1ccc(Br)cc1)N1CCN(C(=O)c2ccco2)CC1`: the inhibition was 2.56% (inactive). As for `COc1ccc(C(=O)C2CCCN(Cc3cn[nH]c3-c3ccccc3)C2)cc1OC` (stereo not drawn), the inhibition was 2.2% (inactive).

On to `O=C(c1ccc2c(c1)OCO2)C1CCCN(Cc2cn[nH]c2-c2ccccc2)C1` (stereo not drawn), for which the inhibition was 4.84% (inactive). As for `CC1Cc2cccc3c(O)c(C(=O)c4nn[nH]n4)c(=O)n1c23` (stereo not drawn), the inhibition is 14.9% (inactive). Take `N#Cc1nc(COc2ccccc2)oc1N1CCCC1`: the inhibition was -0.06% (inactive).

Consider `CC(C)NC(=O)c1onc(CSc2cccc(F)c2)c1C(=O)O`, for which the inhibition is 33.3% (inactive). The figure for `CC(C)NC(=O)c1onc(CSc2ccc(F)c(F)c2)c1C(=O)NC(C)C` is 8.4% (inactive); for `COc1ccc(C)cc1N(C(=O)c1snc(C(N)=O)c1N)C(C(=O)NC1CCCC1)c1ccc(F)cc1` (stereo not drawn) it is 41.8% (inactive). As for `CCOC(=O)c1sc(NC(=S)NC(=O)c2cccc(Cl)c2)c(C(=O)OCC)c1C`, the figure is 3.64% (inactive). As to `C#C[C@]1(O)CC[C@H]2[C@@H]3CCc4cc(OC)ccc4[C@H]3CC[C@@]21C`, the inhibition is -0.52% (inactive).

As for `C#C[C@]1(O)CC[C@H]2[C@@H]3CCc4cc(O)ccc4[C@H]3CC[C@@]21C`, the inhibition is 2.29% (inactive). On to `Cc1cc(C)nc(Sc2nc(Nc3ccccc3)nc(Sc3nc(C)cc(C)n3)n2)n1`, for which the inhibition is -5.43% (inactive). As for `Cc1csc(SCCN2C(=O)c3ccccc3C2=O)n1`, the figure is 1.44% (inactive).

In the case of `O=[N+]([O-])c1ccc2nc(-c3ccccc3)oc2c1`, the inhibition was -0.96% (inactive). As for `O=[N+]([O-])c1ccc2c(c1)oc1ccccc12`, the figure is -7.51% (inactive).

Usually inhibition stands for the relative decrease from the control value, in per cent.

Values taken from PubChem BioAssay AID449762 (Southern Research Specialized Biocontainment Screening …, 2010).
